# Compounds with a hit are over-represented: about 2.6% of the library has one in this group of screens.
# Cruzain noTriton = cruzain (T. cruzi) inhibition without detergent | P25779 | purified cruzain, Z-FR-AMC fluorescence, no detergent | Potency, µM, for inactives: max response, negative = inhibition, hits mostly inhibitors | hit rate 2.3% among 200,000 | AID 1476;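 further: plate controls were enzyme without inhibitor for no effect and buffer without enzyme for full effect; nearly all actives have a fitted effect of over 40% in size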
# Target sequence (P25779 123-467 limits assumed): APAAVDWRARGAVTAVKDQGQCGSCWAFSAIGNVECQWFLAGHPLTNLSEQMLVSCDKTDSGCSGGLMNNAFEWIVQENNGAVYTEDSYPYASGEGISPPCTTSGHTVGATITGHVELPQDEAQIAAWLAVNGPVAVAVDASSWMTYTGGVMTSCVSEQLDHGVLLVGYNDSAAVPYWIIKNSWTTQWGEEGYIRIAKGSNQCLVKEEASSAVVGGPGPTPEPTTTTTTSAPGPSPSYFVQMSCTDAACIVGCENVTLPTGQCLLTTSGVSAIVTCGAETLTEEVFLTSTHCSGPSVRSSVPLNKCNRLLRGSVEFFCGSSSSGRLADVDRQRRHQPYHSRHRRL
#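 Detergent-free condition (0.00005% Triton X-100) in acetate buffer pH 5.5 with DTT. 1.5 nM enzyme and compound were pre-mixed 15 min, then 2 uM Z-FR-AMC substrate added; reaction progress from fluorescence change between first and third reads (60 s).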
# Cruzain Triton = blocks cruzain activity in presence of Triton detergent | P25779 | Potency, µM, inactives show max response, negative = inhibition, most hits filed as inhibitors | purified cruzain, Z-FR-AMC fluorescence, 0.01% Triton | hit rate 0.43% among 200,000 | AID 1478;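 further: plate controls were neutral wells for no effect and buffer without enzyme for full effect; nearly all actives have a fitted effect of over 40% in size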
#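 Read-out: AMC fluorescence (360 nm excitation, 450 nm emission), four reads over 2 min, first-to-third difference used. Conditions: cruzain 1.5 nM, Z-FR-AMC 2 uM, pH 5.5 acetate, 5 mM DTT, 0.01% Triton X-100.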
# Starred values were filed as active, the others as inactive; ? = inconclusive; ! = a repeat was not active. The call rests on the fitted dose curve; in most records, active means well fitted curve in the direction sought with a large enough effect; inconclusive means small, poorly fitted or top-dose-only effect, or another doubt; inactive means no such curve, though single readings can be large; an effect the other way counts as inactive or inconclusive. Potency means the concentration at half of the fitted maximal effect.
SMILES,Cruzain noTriton,Cruzain Triton
O=Cc1c(Sc2ccccc2)nc2ccccn2c1=O,1%,-10%
COc1ccc(CC(=O)Nc2nc(-c3cccc([N+](=O)[O-])c3)cs2)cc1,20µM*,1%
O=C(c1ccco1)N1CCN(c2c(-c3ccccc3)c3cc(Cl)ccc3[nH]c2=O)CC1,?,-3%
O=C(Cl)c1c(Cl)cccc1Cl,-3%,3%
CCOc1ccc(-c2cc(-c3nc(-c4ccc(C)cc4)no3)[nH]n2)cc1,1%,0%
Cc1cc(OCc2ccc(C(=O)NN=C3CCCC3)cc2)ccc1Cl,?,-6%
COc1cccc(Nc2ncc3ncc(=O)n(Cc4cccs4)c3n2)c1,1%,-2%
CN(Cc1ccccc1)C(=O)Cn1ncc2c3ccccc3n(Cc3cccc(Cl)c3)c2c1=O,5%,-5%
Cc1ccc(/C=N/c2sc3c(c2C#N)CCC3)s1,-4%,-3%
Cc1ccc(NC(=S)N(Cc2cccs2)Cc2cc3cccc(C)c3[nH]c2=O)cc1,16µM*,-3%
Cc1ccc(C(=O)NN2C(=O)/C(=C/c3cccn3C)SC2=S)cc1,?,-9%
O=C(Nc1cccc(C(=O)N2CCN(c3ccc(Cl)cc3)CC2)c1)c1nsc2ccccc12,20µM*,0%
N#Cc1ccc(N/N=C/c2cn(-c3ccccc3)nc2-c2ccccc2)c([N+](=O)[O-])c1,5µM*,-5%
CCOP(=S)(OCC)Oc1ccc([N+](=O)[O-])cc1,2%,-8%
O=C1CCC=C1C(O)c1ccc(Cl)cc1 (stereo not given),-4%,4%
NC(=S)N/N=C/c1ccccc1,3%,-18%
Cc1ccc(/C=C/c2onc(C)c2S(=O)(=O)N2CCC(C(=O)NCc3ccc(Cl)cc3)CC2)cc1,0%,-1%
CCN(CC)c1ccc(C2Nc3cccc4cccc(c34)N2)c(O)c1,13µM*,-9%
CC(C)c1ccc(C2N3CC4([N+](=O)[O-])CN2CC([N+](=O)[O-])(C3)C4(C)C)cc1 (stereo not given),10µM*,2%
COc1ccc(S(=O)(=O)Nc2ccccc2C(=O)Nc2nc(-c3ccc(F)cc3)cs2)cc1OC,20µM*,-14%
COc1ccc(/C=C/C=C2\N=C(SC)SC2=O)cc1,-11%,-6%
COc1ccc(-c2sc(NC(C)=O)nc2-c2ccccc2)cc1,14%,-10%
Nc1nc2nccc(-c3ccc(Cl)cc3)n2n1,-75%,25µM*
CCN1CCN(c2oc(/C=C/c3ccc(OC)c(OC)c3)nc2C#N)CC1,20µM*,-22%
Fc1cccc(/C=N/NC(=S)Nc2ccccc2Cl)c1,?,-7%
SMILES,Cruzain noTriton,Cruzain Triton
Cc1ccc(-c2csc(N(CCc3ccccc3)C(=O)COc3ccccc3)n2)cc1,-20%,3%
Cc1nn(CC(=O)Nc2cccc(C(F)(F)F)c2)c(=O)c2nn(-c3ccccc3)c(C)c12,6%,-8%
Cc1nn(-c2ccccc2)c2sc(C(=O)Nc3ccc(Br)cc3)cc12,5%,-4%
O=C(Nc1cc(-c2ccc(F)c(F)c2)no1)c1ccccc1F,25µM*,-3%
O=C(NCc1cccc(Cl)c1)c1cc2ccc3cccnc3c2[nH]1,-20%,-6%
CCCCCn1c(CCNC(=O)CCC)nc2ccccc21,-5%,-21%
Nn1cnc2sc3c(c2c1=O)CCC3,1%,0%
Cc1ccc(O)c(C(=O)c2cnc3onc(-c4ccc(F)cc4)c3c2)c1,13µM*,-4%
COc1ccc(NC(=O)N2CCC3(CC2)CCN(S(C)(=O)=O)CC3)cc1,1%,4%
COc1cc(Nc2nc(SCc3ccc(Cl)cc3)nc3ccccc23)cc(OC)c1,?,4%
COc1cc2oc(=O)cc(-c3ccc(-c4ccc(C#N)cc4)cc3)c2c(OC)c1OC,35µM*,1%
COc1ccc(C2CC(=O)c3cc(-c4nc(-c5cccc([N+](=O)[O-])c5)cs4)c(=O)n(-c4cccc(C)c4)c3C2)cc1 (stereo not given),?,-3%
COC(=O)c1ccc(C23CC4(C2)[C@H](CN(Cc2ccc(-c5ccccc5)cc2)[C@@H]4c2ccccc2)C3c2ccc(Cl)nc2)cc1 (stereo not given in full),16µM*,3%
COC(=O)c1ccc2c(c1)N(CC(=O)Nc1cccc(C(F)(F)F)c1)C(=O)c1ccccc1S2,-2%,-1%
CCOc1ccc(C2=C(C=Nc3c(C)n(C)n(-c4ccccc4)c3=O)C(c3ccc(F)cc3)c3ccccc3O2)cc1 (stereo not given),3.2µM*,4%
Cn1c(CCNC(=O)C(C)(C)C)nc2ccccc21,4%,4%
Cc1ccc(S(=O)(=O)N2CCCCC2)cc1NC(=O)COC(=O)CNC(=O)c1cc(Cl)cc([N+](=O)[O-])c1,20µM*,10µM*
O=C1OCCN1C(=O)[C@H]1[C@H](c2ccc(Cl)cc2)C(c2ccc(F)cc2)=NN1c1ccc(Br)cc1,11µM*,-13%
O=C(CCc1[nH]c2ccccc2c1Sc1ccccc1)NCCO,?,-4%
Cc1ccc(C(=O)Nc2ccc(Cl)c(-c3nc4ncccc4o3)c2)c(C)c1,-19%,-7%
CSc1ccc(CCNc2ncnc3onc(-c4ccc(Cl)cc4)c23)cc1,1%,-5%
Cn1c(=O)n(C)c2cc(N3CCCCC3)c(NC(=O)c3ccc(Cl)cc3)cc21,-11%,0%
CCc1ccc(C2CC(c3cccc(OC)c3)n3nc(N)nc3N2)cc1 (stereo not given),-1%,-6%
COc1cccc(N2CCN(S(=O)(=O)c3ccc(-c4cc(C(F)(F)F)on4)s3)CC2)c1,-8%,3%
O=C(/C=C\NCC(=O)c1ccccc1)c1ccc2ccccc2c1,32µM*,-26%
SMILES,Cruzain noTriton,Cruzain Triton
O=C(Cn1c(=O)n(Cc2ccc(C(=O)NCc3ccc4c(c3)OCO4)cc2)c(=O)c2ccccc21)Nc1cccc(Cl)c1,4µM*,-1%
CCCCCc1c2c(cc(O)c1C(=O)O)OC(=O)c1c(cc(OC)cc1C(=O)CCCC)O2,29%,-20%
COC(=O)c1c(NC(=O)CSc2ncnc3c2cnn3-c2ccccc2Cl)sc2c1CCCC2,3.2µM*,-6%
COc1ccc(OC)c(NC(=O)c2ccc(CN(c3cc(Cl)ccc3C)S(=O)(=O)c3ccccc3)cc2)c1,10µM*,3%
Cc1ccc(C2C(C=Nc3c(C)n(C)n(-c4ccccc4)c3=O)=C(c3ccccc3)Oc3ccccc32)cc1 (stereo not given),7.9µM*,-3%
CC1CCN(C(=O)CSc2nnc(NC(=O)Nc3ccccc3)s2)CC1,-2%,-3%
COC(=O)c1cc(OC)c(OC)cc1NC(=O)c1ccc2c(c1)CCN2S(=O)(=O)c1ccccc1,1%,0%
Cc1cc2nnc(SCC(=O)NCc3cccs3)n2c(N)n1,-8%,1%
COc1ccc(C(C(=O)NC2CCCC2)N(C(=O)c2snc(-c3ccc(F)cc3)c2N)c2ccccc2)cc1 (stereo not given),7.9µM*,7%
CCOc1ccc(C2c3[nH]c4ccccc4c3CCN2C(=O)CCC2CCCC2)cc1 (stereo not given),?,3%
COc1cc(C(=O)N2CCC(c3nc4ccccc4o3)CC2)cc(OC)c1OC,10%,0%
Cn1c(=O)c(C(=O)COC(=O)c2cc(C(F)(F)F)nc3ccccc23)c(N)n(Cc2ccccc2)c1=O,-12%,-4%
Nc1nc(SCCc2ccccc2)c2[nH]cnc2n1,-10%,3%
O=C(O)CC[C@@H](C(=O)O)N1C(=O)[C@@H]2[C@@H]3CC[C@H](C3)[C@@H]2C1=O,10%,5%
Cc1cc2ccccc2nc1SCC(=O)Nc1nc(-c2ccccc2)cs1,7.9µM*,4%

# High-throughput results as filed in PubChem BioAssay.
